Mm-Cpn inhibitor: blocks the Methanococcus maripaludis chaperonin Mm-Cpn | purified Mm-Cpn ATPase, ADP Transcreener TR-FRET | Potency, µM (titrated, usually from 76.9 µM), inactives show at the highest dose activity, negative = inhibition, hits mostly inhibitors | 330,000 compounds, 0.031% hits; also: potency is read from the fitted curve at half-maximal effect; nearly all actives have a fitted effect of over 80% in size
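Quantitative HTS used 25 nM Mm-CPN and 10 uM ATP in magnesium/KCl Tris buffer, pH 7.4, with 1 mM DTT. Hydrolysis ran 30 min at 37°C; ADP was read by HTRF.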
CCT chaperon mod: changes cytosolic chaperonin activity; purified chaperonin ATPase assay, HTRF ADP detection, 30 min; activity change, % (test concentration not listed), hits read low; 360,000 compounds, 0.3% hits; in the data active = activity change below about -30%
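We incubate TRiC, 40 or 20 nM final, with library compounds at 76 uM and 10 uM ATP for 30 min at 37 °C. ADP formed is detected with Transcreener HTRF reagents after 30 min at room temperature.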
G9a inh: inhibitors of human histone lysine methyltransferase G9a; Potency, µM (series often up to 102 µM), without a hit: top-dose activity, negative = inhibition, hits mostly inhibitors; G9a H3K9 monomethylation, AlphaScreen, 2 h; 350,000 compounds, 8.8% hits; AID 504332; Q96KQ7; also: potency is read from the fitted curve at half-maximal effect; nearly all actives have a fitted effect of over 75% in size
Target sequence (Q96KQ7 913-1193 limits assumed): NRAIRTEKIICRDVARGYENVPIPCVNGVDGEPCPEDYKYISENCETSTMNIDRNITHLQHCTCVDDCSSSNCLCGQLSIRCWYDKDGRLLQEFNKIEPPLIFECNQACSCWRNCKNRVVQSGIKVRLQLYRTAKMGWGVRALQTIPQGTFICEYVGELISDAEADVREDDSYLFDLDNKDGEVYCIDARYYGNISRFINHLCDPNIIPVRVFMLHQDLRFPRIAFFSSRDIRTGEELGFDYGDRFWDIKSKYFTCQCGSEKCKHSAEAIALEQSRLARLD
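AlphaScreen read-out: biotin-H3K9 peptide (500 nM) methylation by 20 nM enzyme with 20 uM SAM, 2 h at room temperature after 15 min compound preincubation; anti-monomethyl H3K9 antibody plus donor/acceptor beads, 10 min dark.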
Sfp inh: blocks B. subtilis Sfp PPTase activity. Potency, µM, for the others: largest response in the series, negative = inhibition, hits mostly inhibitors. 310,000 compounds, 3.5% hits. Biochemical Sfp PPTase activity, qHTS. AID 1490. Q9F4F7;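 also: the enzyme is Sfp with the accession as filed and its product quenches rhodamine fluorescence; potency is read from the fitted curve at half-maximal effect; 0% = enzyme reaction without inhibitor and -100% = no enzyme wells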
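After 15 min at room temperature with compound, 15 nM Sfp received 5 uM rhodamine-CoA plus 12.5 uM BHQ-2-ybbR (50 mM Hepes pH 7.6, 10 mM MgCl2). Rate came from the fluorescence difference over 30 min, ex 525/em 598 nm.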
PLK1 PBD inh: inhibitors of human PLK1 polo-box domain binding | Plk1 PBD binding of FITC phosphopeptide, fluorescence polarization | Potency, µM, without a hit: max response, negative = inhibition, usual class: inhibitors | P53350 | 360,000 compounds, 2.8% hits; also: potency is read from the fitted curve at half-maximal effect; series mostly up to about 57 µM; nearly all actives have a fitted effect of over 65% in size
VDR inhibitor: blocks the human vitamin D receptor. P11473. VDR-SRC2-3 peptide fluorescence polarization, 2 h. Potency, µM, inactives show max response, negative = inhibition, usual class: inhibitors. 400,000 compounds, 0.93% hits. AID 504847; also: potency is read from the fitted curve at half-maximal effect
Target sequence (P11473 whole entry, looked up): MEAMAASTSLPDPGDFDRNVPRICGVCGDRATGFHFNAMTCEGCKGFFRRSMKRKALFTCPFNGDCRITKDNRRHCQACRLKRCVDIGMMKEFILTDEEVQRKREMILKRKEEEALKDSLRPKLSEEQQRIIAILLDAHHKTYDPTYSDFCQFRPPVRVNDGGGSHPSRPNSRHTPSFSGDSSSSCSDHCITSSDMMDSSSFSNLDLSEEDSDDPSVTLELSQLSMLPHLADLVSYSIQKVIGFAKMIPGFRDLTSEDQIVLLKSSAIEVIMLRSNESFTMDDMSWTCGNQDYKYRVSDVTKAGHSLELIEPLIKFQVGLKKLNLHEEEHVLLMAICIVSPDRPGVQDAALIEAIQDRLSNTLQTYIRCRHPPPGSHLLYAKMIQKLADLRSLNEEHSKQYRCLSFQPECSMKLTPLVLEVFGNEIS
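Two reagent solutions held at 4 deg C in the dark were dispensed, compounds pinned at 23 nl, and the mixture incubated 2 h at room temperature. Read-out: fluorescence polarization of VDR–SRC2-3 peptide binding.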
* marks the source's active call; other numbers are inactive results; ? = inconclusive; . = not tested or not shown; [ ] = dose if it differs, or a comment. Most compounds without a hit are left out; they make up all but 10% or so of the library. Unless noted, calls follow the shape of the dose curve; as a rule, active = well fitted curve in the direction sought with a large enough effect; inconclusive = small, poorly fitted or top-dose-only effect, or another doubt; inactive = no such curve, though single readings can be large; an effect the other way counts as inactive or inconclusive. Unless noted, % is scaled to controls: 0 for no effect and ±100 for the full control effect.

SMILES	Mm-Cpn inhibitor	CCT chaperon mod	G9a inh	Sfp inh	PLK1 PBD inh	VDR inhibitor
COc1cc(C(=S)N2CCOCC2)ccc1OC(=O)c1cccc(C)c1	-3%	-1	22µM*	79µM*	?	-8%
COC(=O)C(Cc1c[nH]c2ccccc12)NC(=O)c1cc(-c2ccc(OC)c(OC)c2)oc1C (stereo not drawn)	-6%	-2	50µM*	32µM*	-6%	?
CC(C)(C)C1CCc2c(sc(NC(=O)C3CC=CCC3C(=O)O)c2C#N)C1 (stereo not drawn)	-2%	-1	0%[59 µM]	10%	21µM*	?
O=C(OCCN1CCCCC1)c1cccc(F)c1	2%	2	?	3%	2%	-7%
O=C(Cc1ccccc1[N+](=O)[O-])NCc1ccco1	4%	1	?	50µM*	-7%	-20%
COC(=O)c1c(NC(=O)Cn2nc(C(F)F)cc2C(F)F)sc(C)c1C	3%	0	.	56µM*	15µM*	-15%
O=C(Cn1cnc2onc(-c3ccc(F)cc3)c2c1=O)N1CCN(c2ccc(F)cc2)CC1	.	.	-32%[59 µM]	.	.	2%
O=C(c1cccn1-c1nnc(N2CCCC2)s1)N1CCN(c2ccccc2)CC1	.	.	-3%[59 µM]	.	.	2%
O=C(CNc1ccc(Br)cc1)c1ccc(Br)s1	-12%	-1	40µM*	6%	0%	?
O=C(CCc1ccccc1)NC(=S)Nc1cc(C(F)(F)F)ccc1N1CCOCC1	0%	-3	15%[0.501 µM]	1%	-20%	11%
NC(=O)C(CC(=O)O)NC(=O)[C@@H]1CCOc2c(I)cc([N+](=O)[O-])cc2C(=O)N[C@@H](CO)C(=O)N[C@@H](Cc2ccc(O)cc2)C(=O)N1 (stereo partly drawn)	1%	-2	22µM*	?	-29%	-12%
CC(=O)N1c2ccc(S(=O)(=O)N3CCN(c4cc(Cl)ccc4C)CC3)cc2CC1C (stereo not drawn)	.	.	-14%[59 µM]	.	.	18%
CC(C)(C)C(=O)Nc1cc(S(=O)(=O)N2CCCCC2)ccc1N1CCCCC1	4%	-2	40µM*	-6%	-24%	-7%
Cc1c(C)c2c(c(C)c1O)CCC(C)(C(=O)O)O2 (stereo not drawn)	-1%	-4	14µM*	.	-11%	-2%
O=C(NCc1ccccc1)c1ccc2nccnc2c1	1%	-1	16%[59 µM]	2%	-4%	-11%
CCOC(=O)c1cc2c(=O)n3ccccc3nc2n(CCOC)c1=NC(=O)c1ccncc1	-2%	0	-4%[12.7 µM]	10%	-8%	4%
CCCn1c2ccccc2c2cnn(CC(=O)NCC3CCN(Cc4ccccc4C)CC3)c(=O)c21	.	.	-3%[59 µM]	.	.	11%
COc1ccccc1NC(=O)N1CCN(C)CC1	2%	1	20µM*	2%	3%	12%
Cn1nccc1C(=O)NCc1ccc2c(c1)CCN2C(=O)c1ccc(F)cc1	.	.	4%[59 µM]	.	.	7%
C=CCn1c(SCC(=O)NCCOC)nc2scc(-c3ccco3)c2c1=O	-1%	0	45µM*	10µM*	?	-9%
Cc1cccc(C[C@H](C(=O)O)N2C(=O)c3ccc(C(=O)O)cc3C2=O)c1	-2%	.	5%[12.7 µM]	35%	.	.
CCN1C(C)=C(C(=O)OC)C(c2ccccc2)N2C(=O)[C@](O)(C(=O)OC)CC(C(C)=O)=C12 (stereo partly drawn)	.	.	.	15%	.	.
CCc1ccc(-c2cc(C(=O)N/N=C/c3c[nH]c4ccccc34)[nH]n2)cc1	0%	-2	45%	0%	-5%	-13%
COc1ccc(CN2CCN(C(=O)C3CCN(C(=O)Nc4ccccc4)CC3)CC2)cc1OC	-2%	-3	.	.	-5%	-17%
C#CCOCCOCCOCCNc1nc(N2CCN(C(=O)[C@H]([C@@H](C)CC)n3cc(CCCCN)nn3)CC2)nc(N2CCN(C(=O)[C@H]([C@@H](C)CC)n3cc(CCCN=C(N)N)nn3)CC2)n1	-1%	-3	-9%[2.33 µM]	.	4%	-14%
SMILES	Mm-Cpn inhibitor	CCT chaperon mod	G9a inh	Sfp inh	PLK1 PBD inh	VDR inhibitor
c1ccc2c(c1)-c1nc3ccccc3cc1C2N1CCCCC1 (stereo not drawn)	.	2	.	.	2%	.
CC(=O)Nc1ccc(SCC(=O)c2cc(C)n(-c3ccccc3)c2C)cc1	-1%	0	?	-7%	-23%	-4%
Nc1nn2cc(-c3ccc(Br)cc3)nc2c2ccccc12	-24%	1	79µM*	-14%	-4%	11%
CC(=O)/C=C1/C(=O)Nc2ccccc21	0%	-1	11µM*	50µM*	21µM*	45µM*
CN(Cc1cccc(F)c1)C(=O)CN1CCN(S(=O)(=O)c2ccc3c(c2)OCCCO3)CC1	-1%	0	-9%[59 µM]	.	-6%	-5%
CC(C(=O)Nc1ccccc1)n1nnc2sc3c(c2c1=O)CCCC3 (stereo not drawn)	.	.	16µM*	.	.	8%
Cc1ccccc1CNC(=O)CCCn1c(=O)c2cccn2c2ccccc21	.	.	10%[59 µM]	.	.	7%
Oc1ccc(N2CCN(C(=S)NCCc3ccccc3)CC2)cc1	-1%	0	7.1µM*	11µM*	-29%	-8%
COc1ccc(C(NC(=O)/C=C/c2ccco2)c2ccc(OC)cc2)cc1	2%	-9	8.9µM*	25µM*	?	?
O=C(Nc1nc2cc3c(cc2s1)OCCO3)c1ccc(N2C(=O)CCC2=O)cc1	-22%	0	.	14µM*	-4%	-26%
CN(C)c1ccc(NC(=O)CN2CCN(S(=O)(=O)c3cc(Cl)ccc3Cl)CC2)cc1	-2%	-1	1.4µM*	-2%	-7%	?
CCCCC(CC)CNC(=O)Cc1ccc(-n2c(=O)[nH]c3ccccc3c2=O)cc1 (stereo not drawn)	.	.	8%[59 µM]	.	.	-4%
COc1cccc(-c2nn3c(-c4ccccn4)nnc3s2)c1	0%	-2	-15%	-11%	-8%	4%
O=c1c(S(=O)(=O)c2ccccc2)cn(Cc2ccc(F)cc2)c2cc(N3CCCCC3)c(F)cc12	.	.	10%[59 µM]	.	.	12%
CCOC(=O)c1sc(NC(=O)CSc2nc(C)cc(C)n2)c(C#N)c1C	-1%	0	0%	-1%	-11%	8%
Cc1cc(F)ccc1S(=O)(=O)Nc1ncnc2sc3c(c12)CCC3	5%	-3	-41%	17%	17µM*	-7%
Cc1cc(NC2CCCCC2)nc(-c2ccccc2O)n1	-1%	-3	18µM*	-24%	-2%	-3%
COc1cccc(CNC(=O)c2ccc3nc(-c4ccc(F)cc4)c(-c4ccc(F)cc4)nc3c2)c1	.	.	1%[59 µM]	.	.	-7%
O=C(CSc1oc(-c2ccccc2)nc1S(=O)(=O)c1ccc(Cl)cc1)NC1CCCCC1	.	.	?	.	.	-6%
CCC(CC)C(=O)Nc1ccc2nc(SCC(=O)N3CCOCC3)sc2c1	.	.	-4%[59 µM]	.	.	-4%
Cc1cccc(/N=C/c2sc3ccccc3c2O)n1	-3%	0	32µM*	12%	-23%	?
COc1cccc2cc(C(=O)C3=C(O)C(=O)N(c4cc(C)on4)C3c3cccs3)oc12 (stereo not drawn)	?	-5	13µM*	-29%	?	-12%
